Laboratory results published in PubChem BioAssay (NCATS).
Records with an inconclusive call do not appear. Activity calls are given as the source filed them. The call rests on the fitted dose curve; in most records, active means well fitted curve in the direction sought with a large enough effect; inconclusive means small, poorly fitted or top-dose-only effect, or another doubt; inactive means no such curve, though single readings can be large; an effect the other way counts as inactive or inconclusive.

Columns and labels:
[1] = target: ATP-dependent 6-phosphofructokinase (Trypanosoma brucei brucei) (UniProt O15648); assay: qHTS Assay to Find Inhibitors of T. brucei phosphofructokinase: hit validation (AID 492961);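 further: luminescence reports ADP formed as PFK phosphorylates fructose-6-phosphate with ATP; on the % scale 0 is the no-effect control and ±100 the full control effect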; details: T. brucei PFK, ADP-Glo luminescence; series mostly up to 51.4 µM
Outline: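 Reaction: 0.1 M triethanolamine pH 8.0, 5 mM MgCl2, F6P 0.5 mM, ATP 0.1 mM, PFK 1.25 nM, 45 min RT. Read-out: ADP-Glo luminescence. Analysis: concentration-response fits, classed by r2 and efficacy.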

[2] = qHTS profiling for inhibitors of Plasmodium falciparum proliferation (AID 504749);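 further: 0% = DMSO vehicle and full inhibition = artemisinin control; nearly all actives have a fitted effect of over 60% in size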; details: P. falciparum in erythrocytes, SYBR Green DNA, 72 h, at 28.7 µM (top of the series)
Outline: (§1)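 Quantitative HTS: compounds pinned into medium, infected erythrocytes added (0.3% parasitemia, 2.5% hematocrit), 72 h culture at 37 C under 5% CO2. Saponin/Triton lysis with SYBR Green I, overnight RT, then fluorescence read.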

3D7 = assay: as above; details: P. falciparum in erythrocytes, SYBR Green DNA, 72 h; series mostly up to 28.7 µM
Outline: as §1

7G8 = assay: as above; details: P. falciparum in erythrocytes, SYBR Green DNA, 72 h; series mostly up to 28.7 µM
Outline: as §1

AS120 = assay: as above; details: P. falciparum in erythrocytes, SYBR Green DNA, 72 h; series mostly up to 28.7 µM
Outline: as §1

ATS189 = assay: as above; details: P. falciparum in erythrocytes, SYBR Green DNA, 72 h; series mostly up to 28.7 µM
Outline: as §1

CP185 = assay: as above; details: P. falciparum in erythrocytes, SYBR Green DNA, 72 h; series mostly up to 28.7 µM
Outline: as §1

CP191 = assay: as above; details: P. falciparum in erythrocytes, SYBR Green DNA, 72 h; series mostly up to 28.7 µM
Outline: as §1

CP192 = assay: as above; details: P. falciparum in erythrocytes, SYBR Green DNA, 72 h; series mostly up to 28.7 µM
Outline: as §1

CP194 = assay: as above; details: P. falciparum in erythrocytes, SYBR Green DNA, 72 h; series mostly up to 28.7 µM
Outline: as §1

CP201 = assay: as above; details: P. falciparum in erythrocytes, SYBR Green DNA, 72 h; series mostly up to 28.7 µM
Outline: as §1

CP203 = assay: as above; details: P. falciparum in erythrocytes, SYBR Green DNA, 72 h; series mostly up to 28.7 µM
Outline: as §1

CP237 = assay: as above; details: P. falciparum in erythrocytes, SYBR Green DNA, 72 h; series mostly up to 28.7 µM
Outline: as §1

CP238 = assay: as above; details: P. falciparum in erythrocytes, SYBR Green DNA, 72 h; series mostly up to 28.7 µM
Outline: as §1

CP247 = assay: as above; details: P. falciparum in erythrocytes, SYBR Green DNA, 72 h; series mostly up to 28.7 µM
Outline: as §1

CP286 = assay: as above; details: P. falciparum in erythrocytes, SYBR Green DNA, 72 h; series mostly up to 28.7 µM
Outline: as §1

DFO2036 = assay: as above; details: P. falciparum in erythrocytes, SYBR Green DNA, 72 h; series mostly up to 28.7 µM
Outline: as §1

DIV30 = assay: as above; details: P. falciparum in erythrocytes, SYBR Green DNA, 72 h; series mostly up to 28.7 µM
Outline: as §1

HB3 = assay: as above; details: P. falciparum in erythrocytes, SYBR Green DNA, 72 h; series mostly up to 28.7 µM
Outline: as §1

P94_40 = assay: as above; details: P. falciparum in erythrocytes, SYBR Green DNA, 72 h; series mostly up to 28.7 µM
Outline: as §1

ATP-dependent 6-phosphofructokinase (Trypanosoma brucei brucei), sequence (O15648 whole entry, looked up): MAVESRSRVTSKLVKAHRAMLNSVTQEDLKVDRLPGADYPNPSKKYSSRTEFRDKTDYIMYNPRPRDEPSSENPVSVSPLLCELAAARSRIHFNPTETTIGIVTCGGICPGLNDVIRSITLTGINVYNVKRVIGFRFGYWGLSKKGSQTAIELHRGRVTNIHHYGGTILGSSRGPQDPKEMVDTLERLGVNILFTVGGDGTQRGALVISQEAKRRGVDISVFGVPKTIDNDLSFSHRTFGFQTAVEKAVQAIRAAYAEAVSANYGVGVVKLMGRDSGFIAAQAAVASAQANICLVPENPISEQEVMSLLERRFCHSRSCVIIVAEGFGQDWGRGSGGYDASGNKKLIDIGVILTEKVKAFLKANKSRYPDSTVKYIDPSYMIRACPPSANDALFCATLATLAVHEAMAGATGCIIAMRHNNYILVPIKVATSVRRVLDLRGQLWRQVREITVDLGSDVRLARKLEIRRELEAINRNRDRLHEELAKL

CC12C=CC(=O)C=C1[C@@H](F)CC1C2C(O)CC2(C)C1CC[C@]2(O)C(=O)CO (stereo partly specified)
inactive: Potency [1] | activity, negative = inhibition ([2]; parasite line A) 4.43% | activity, negative = inhibition ([2]; parasite line B) 5.63% | Potency (3D7) | Potency (7G8) | Potency (AS120) | Potency (ATS189) | Potency (CP185) | Potency (CP191) | Potency (CP192) | Potency (CP194) | Potency (CP201) | Potency (CP203) | Potency (CP237) | Potency (CP238) | Potency (CP247) | Potency (CP286) | Potency (DFO2036) | Potency (DIV30) | Potency (HB3) | Potency (P94_40)

O=c1[nH]c(=O)n(C2C[C@H](O)[C@@H](CO)O2)cc1C(F)(F)F (stereo partly specified)
inactive: Potency [1] | activity, negative = inhibition ([2]; parasite line A) -3.45% | activity, negative = inhibition ([2]; parasite line B) -4.14% | Potency (3D7) | Potency (7G8) | Potency (AS120) | Potency (ATS189) | Potency (CP185) | Potency (CP191) | Potency (CP192) | Potency (CP194) | Potency (CP201) | Potency (CP203) | Potency (CP237) | Potency (CP238) | Potency (CP247) | Potency (CP286) | Potency (DFO2036) | Potency (DIV30) | Potency (HB3) | Potency (P94_40)

CC1CCC(C(C)C)C(O)C1 (stereo unspecified)
inactive: Potency [1] | activity, negative = inhibition ([2]; parasite line A) 7.33% | activity, negative = inhibition ([2]; parasite line B) 4.66% | Potency (3D7) | Potency (7G8) | Potency (AS120) | Potency (ATS189) | Potency (CP185) | Potency (CP191) | Potency (CP192) | Potency (CP194) | Potency (CP201) | Potency (CP203) | Potency (CP237) | Potency (CP238) | Potency (CP247) | Potency (CP286) | Potency (DFO2036) | Potency (DIV30) | Potency (HB3) | Potency (P94_40)

O=c1ccn(C2OC(COP(=O)(O)OC3C(CO)OC(n4ccc(=O)[nH]c4=O)C3O)C(O)C2O)c(=O)[nH]1 (stereo unspecified)
inactive: Potency [1] | activity, negative = inhibition ([2]; parasite line A) 0.515% | activity, negative = inhibition ([2]; parasite line B) 10.1% | Potency (3D7) | Potency (7G8) | Potency (AS120) | Potency (ATS189) | Potency (CP185) | Potency (CP191) | Potency (CP192) | Potency (CP194) | Potency (CP201) | Potency (CP203) | Potency (CP237) | Potency (CP238) | Potency (CP247) | Potency (CP286) | Potency (DFO2036) | Potency (DIV30) | Potency (HB3) | Potency (P94_40)

CC(=O)NC[C@@H]1CN(c2ccc(N3CCOCC3)c(F)c2)C(=O)O1
inactive: Potency [1] | activity, negative = inhibition ([2]; parasite line A) -12.2% | activity, negative = inhibition ([2]; parasite line B) -9.57% | Potency (3D7) | Potency (7G8) | Potency (AS120) | Potency (ATS189) | Potency (CP185) | Potency (CP191) | Potency (CP192) | Potency (CP194) | Potency (CP201) | Potency (CP203) | Potency (CP237) | Potency (CP238) | Potency (CP247) | Potency (CP286) | Potency (DFO2036) | Potency (DIV30) | Potency (HB3) | Potency (P94_40)

CC(O)C(N)C(=O)O (stereo unspecified)
inactive: Potency [1] | activity, negative = inhibition ([2]; parasite line A) 4.5% | activity, negative = inhibition ([2]; parasite line B) 11.6% | Potency (3D7) | Potency (7G8) | Potency (AS120) | Potency (ATS189) | Potency (CP185) | Potency (CP191) | Potency (CP192) | Potency (CP194) | Potency (CP201) | Potency (CP203) | Potency (CP237) | Potency (CP238) | Potency (CP247) | Potency (CP286) | Potency (DFO2036) | Potency (DIV30) | Potency (HB3) | Potency (P94_40)

CCCCCCCCCCCCCCCC(=O)OCC(COP(=O)(O)OCC[N+](C)(C)C)OC(=O)CCCCCCCCCCCCCCC (stereo unspecified)
inactive: Potency [1] | activity, negative = inhibition ([2]; parasite line A) -4.13% | activity, negative = inhibition ([2]; parasite line B) 3.84% | Potency (3D7) | Potency (7G8) | Potency (AS120) | Potency (ATS189) | Potency (CP185) | Potency (CP191) | Potency (CP192) | Potency (CP194) | Potency (CP201) | Potency (CP203) | Potency (CP237) | Potency (CP238) | Potency (CP247) | Potency (CP286) | Potency (DFO2036) | Potency (DIV30) | Potency (HB3) | Potency (P94_40)

C[C@]12CC[C@@H]3c4ccc(O)cc4CC[C@H]3[C@@H]1C[C@H](O)C2O (stereo partly specified)
inactive: Potency [1] | activity, negative = inhibition ([2]; parasite line A) 7.19% | activity, negative = inhibition ([2]; parasite line B) 12.7% | Potency (3D7) | Potency (7G8) | Potency (AS120) | Potency (ATS189) | Potency (CP185) | Potency (CP191) | Potency (CP192) | Potency (CP194) | Potency (CP201) | Potency (CP203) | Potency (CP237) | Potency (CP238) | Potency (CP247) | Potency (CP286) | Potency (DFO2036) | Potency (DIV30) | Potency (HB3) | Potency (P94_40)

CNC1C(O)C(OC2C(N)CC(N)C(OC3OC(CN)=CCC3N)C2O)OCC1(C)O (stereo unspecified)
inactive: Potency [1] | activity, negative = inhibition ([2]; parasite line A) 16.7% | activity, negative = inhibition ([2]; parasite line B) -10.7% | Potency (3D7) | Potency (7G8) | Potency (AS120) | Potency (ATS189) | Potency (CP185) | Potency (CP191) | Potency (CP192) | Potency (CP194) | Potency (CP201) | Potency (CP203) | Potency (CP237) | Potency (CP238) | Potency (CP247) | Potency (CP286) | Potency (DFO2036) | Potency (DIV30) | Potency (HB3) | Potency (P94_40)

C=CCn1c(=O)n(C2OC(CO)C(O)C2O)c2nc(N)[nH]c(=O)c21 (stereo unspecified)
inactive: Potency [1] | activity, negative = inhibition ([2]; parasite line A) 5.09% | activity, negative = inhibition ([2]; parasite line B) -6.68% | Potency (3D7) | Potency (7G8) | Potency (AS120) | Potency (ATS189) | Potency (CP185) | Potency (CP191) | Potency (CP192) | Potency (CP194) | Potency (CP201) | Potency (CP203) | Potency (CP237) | Potency (CP238) | Potency (CP247) | Potency (CP286) | Potency (DFO2036) | Potency (DIV30) | Potency (HB3) | Potency (P94_40)

Cc1cn([C@H]2CC(F)[C@@H](CO)O2)c(=O)[nH]c1=O (stereo partly specified)
inactive: Potency [1] | activity, negative = inhibition ([2]; parasite line A) 6.21% | activity, negative = inhibition ([2]; parasite line B) 4.03% | Potency (3D7) | Potency (7G8) | Potency (AS120) | Potency (ATS189) | Potency (CP185) | Potency (CP191) | Potency (CP192) | Potency (CP194) | Potency (CP201) | Potency (CP203) | Potency (CP237) | Potency (CP238) | Potency (CP247) | Potency (CP286) | Potency (DFO2036) | Potency (DIV30) | Potency (HB3) | Potency (P94_40)
